Records with an inconclusive call do not appear. The list shows a part of the results. Activity calls are given as the source filed them. Unless noted, calls follow the shape of the dose curve; as a rule, active = well fitted curve in the direction sought with a large enough effect; inconclusive = small, poorly fitted or top-dose-only effect, or another doubt; inactive = no such curve, though single readings can be large; an effect the other way counts as inactive or inconclusive.
Legend:
[1] = Quantitative high throughput screen for delayed death inhibitors of the malarial parasite plastid, 96 hour incubation (AID 488745); conditions: Plasmodium falciparum growth; series mostly up to 28.7 µM; also: potency is read from the fitted curve at half-maximal effect; nearly all actives have a fitted effect of over 70% in size
How it was run: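 Luciferase-expressing P. falciparum, infected RBCs 2% Hct/0.1% parasitemia (final); 96 h cpd exposure, 37 C, 5% CO2; RPMI 1640 + 0.5% Albumax, bicarbonate, gentamycin. Readout: luminescence loss = growth inhibition.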

[2] = Quantitative high throughput screen for delayed death inhibitors of the malarial parasite plastid, 48 hour incubation (AID 488752); conditions: Plasmodium falciparum growth; series mostly up to 28.7 µM; also: potency is read from the fitted curve at half-maximal effect; nearly all actives have a fitted effect of over 65% in size
How it was run: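 Luciferase-expressing P. falciparum in RBCs, 2% Hct, 0.1% parasitemia final; RPMI 1640 + 0.5% Albumax; 48 h, 37 C, 5% CO2; luminescence readout, signal drop = growth inhibition.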

[3] = target: M-phase phosphoprotein 8 (Homo sapiens) (UniProt Q99549); assay: qHTS Validation Assay for Inhibitors for MPP8 Chromodomain Interactions with Methylated Histone Tails (AID 488949); conditions: AlphaScreen MPP8 binding to H3K9me3 peptide; series mostly up to 114 µM; also: potency is read from the fitted curve at half-maximal effect; nearly all actives have a fitted effect of over 55% in size
How it was run: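 50 nM MPP8 + 50 nM b-H3K9me3 peptide, PBS pH 7.4/0.01% Tween-20, 30 min RT; + cpd 30 min RT; + AlphaScreen donor/Ni-chelate acceptor beads 10 ug/mL final, 30 min dark; luminescence read.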

[4] = target: Thyrotropin receptor (Homo sapiens) (UniProt P16473); assay: qHTS Assay for Antagonists of the Thyroid Stimulating Hormone Receptor (AID 488980); conditions: TSHR-expressing cells, cAMP antagonist read-out; series mostly up to 57.5 µM; also: 0% is about no effect
How it was run: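 Readout is cAMP by HTRF competition between cellular cAMP and cAMP-d2 for a cryptate-labelled antibody. Antagonism was assessed in TSHR-transfected HEK293 cells stimulated with 4 nM TSH (EC80, final) in the presence of RO 20-1724.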

[5] = target: Thyrotropin-releasing hormone receptor (Homo sapiens) (UniProt P34981); assay: qHTS for Small Molecule Agonists and Allosteric Enhancers of Human TRH Receptor: Validation Screen for Agonists (AID 493127;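 active = calcium activation more than 3 SD above the typical response in the agonist read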;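 also: intracellular calcium rise by fluo-8 fluorescence before TRH EC20 addition; 0% is about no effect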); conditions: TRH receptor agonist cell assay; at 2 µM; active compounds read high
How it was run: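 Read-out: intracellular calcium release measured kinetically by FDSS (fluo-8, ex 480/em 530 nm), 1 reading/s after a 10-cycle baseline. TRHR cells, 2000/well, cultured 18 h at 33.5C, dye-loaded at room temp. Compound-evoked positive calcium signal flags agonists.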

[6] = target: Galactokinase (Homo sapiens) (UniProt P51570); assay: qHTS Validation Assay for Inhibitors of Human Galactokinase (GALK) (AID 493189); conditions: purified human GALK enzyme activity, qHTS 7-point titration; series mostly up to 57.5 µM; also: 0% is about no effect
How it was run: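 5 nM GALK / 100 uM galactose / 35 uM ATP, 20 mM HEPES pH8.0, 5 mM MgCl2, 60 mM NaCl, 1 mM DTT, 0.01% BSA (final). RT 1 h; Kinase-Glo Plus luminescence.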

[7] = target: Voltage-gated inwardly rectifying potassium channel KCNH2 (Homo sapiens) (UniProt Q12809); assay: qHTS Assay for Small Molecule Inhibitors of the Human hERG Channel Activity (AID 588834); conditions: U2OS BacMam hERG, FluxOR thallium flux fluorescence; series mostly up to 46.1 µM;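 also: potency is read from the fitted curve at half-maximal effect; lower thallium flux fluorescence means stronger hERG block; nearly all actives have a fitted effect of over 50% in size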
How it was run: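 Step 1: BacMam hERG transduction of U2OS, 4 hrs RT. Step 2: overnight 37 °C, plate 2000 cells/well, 4 hr. Step 3: FluxOR load, compound 10 min, stimulate, read fluorescence.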

[8] = target: Rap guanine nucleotide exchange factor 3 (Homo sapiens) (UniProt O95398); assay: Counterscreen qHTS for antagonist of cAMP-regulated guanine nucleotide exchange factor 3 (EPAC1) (AID 1645888); conditions: Rap1B-BODIPY-GDP nucleotide exchange, fluorescence; series mostly up to 154 µM;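 also: fluorescence loss as bound BODIPY-GDP is released from Rap1B; % of control where 0% means no effect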
How it was run: (§1)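 Rap1B–BODIPY-GDP (250 nM) with 50 uM GDP; compounds pin-transferred to 9.74 nM–152 uM final (activator) or from 7.32 nM upwards (inhibitor). Fluorescence Ex/Em 480/540 nm read at 5 and 30 min, then after adding cAMP or buffer, at room temperature.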

[9] = target: Rap guanine nucleotide exchange factor 3 (Homo sapiens) (UniProt O95398); assay: Counterscreen qHTS for agonist of cAMP-regulated guanine nucleotide exchange factor 3 (EPAC1) (AID 1645889); conditions: EPAC1 Rap1B-BODIPY-GDP exchange, fluorescence; series mostly up to 30.8 µM; also: % of control where 0% means no effect; nearly all actives have a fitted effect of over 40% in size
How it was run: as §1

[10] = qHTS for Inhibitors of the vitamin D receptor (VDR): Hit Validation using a Texas Red Assay (AID 602201); conditions: VDR coregulator binding, Texas Red fluorescence polarization; agonist-bound VDR ligand-binding domain; also: potency is read from the fitted curve at half-maximal effect
How it was run: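 Fluorescence polarization with 1.5 uM VDR-LBD, LG19078 and 7 nM Texas Red (final). After 2 hours at ambient temperature, read at Ex 595 nm/Em 615 nm.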

[11] = target: Flap endonuclease 1 (Homo sapiens) (UniProt P39748); assay: qHTS Assay for the Inhibitors of FEN1: Confirmatory Assay for Cherry-picked Compounds (AID 720498); conditions: FEN1 flap cleavage, TAMRA/BHQ2 fluorogenic DNA substrate; also: potency is read from the fitted curve at half-maximal effect; nearly all actives have a fitted effect of over 60% in size
How it was run: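 Human FEN1 (10 nM reagent) was preincubated with compounds for 15 min at room temperature, then 50 nM final double-flap DNA substrate (5'-TAMRA flap, BHQ-2 quencher strand) was added. Fluorescence (ex 525/em 598 nm) was read at 0 and 15 min.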

[12] = qHTS for Inhibitors of the vitamin D receptor (VDR): Hit Validation using a Cytotoxicity Assay (AID 602204); conditions: cytotoxicity counter-screen, cell viability; series mostly up to 48.3 µM;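 also: plate controls were DMSO for no effect and high-concentration cycloheximide for full effect; nearly all actives have a fitted effect of over 75% in size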
How it was run: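 First, 20,000 cells are dispensed per well. Next comes a 4 h incubation, then compound addition and an 18 h incubation. Finally, ATP-based luminescent reagent is added and plates are read after 30 min.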

M-phase phosphoprotein 8 (Homo sapiens), sequence (Q99549 whole entry, looked up): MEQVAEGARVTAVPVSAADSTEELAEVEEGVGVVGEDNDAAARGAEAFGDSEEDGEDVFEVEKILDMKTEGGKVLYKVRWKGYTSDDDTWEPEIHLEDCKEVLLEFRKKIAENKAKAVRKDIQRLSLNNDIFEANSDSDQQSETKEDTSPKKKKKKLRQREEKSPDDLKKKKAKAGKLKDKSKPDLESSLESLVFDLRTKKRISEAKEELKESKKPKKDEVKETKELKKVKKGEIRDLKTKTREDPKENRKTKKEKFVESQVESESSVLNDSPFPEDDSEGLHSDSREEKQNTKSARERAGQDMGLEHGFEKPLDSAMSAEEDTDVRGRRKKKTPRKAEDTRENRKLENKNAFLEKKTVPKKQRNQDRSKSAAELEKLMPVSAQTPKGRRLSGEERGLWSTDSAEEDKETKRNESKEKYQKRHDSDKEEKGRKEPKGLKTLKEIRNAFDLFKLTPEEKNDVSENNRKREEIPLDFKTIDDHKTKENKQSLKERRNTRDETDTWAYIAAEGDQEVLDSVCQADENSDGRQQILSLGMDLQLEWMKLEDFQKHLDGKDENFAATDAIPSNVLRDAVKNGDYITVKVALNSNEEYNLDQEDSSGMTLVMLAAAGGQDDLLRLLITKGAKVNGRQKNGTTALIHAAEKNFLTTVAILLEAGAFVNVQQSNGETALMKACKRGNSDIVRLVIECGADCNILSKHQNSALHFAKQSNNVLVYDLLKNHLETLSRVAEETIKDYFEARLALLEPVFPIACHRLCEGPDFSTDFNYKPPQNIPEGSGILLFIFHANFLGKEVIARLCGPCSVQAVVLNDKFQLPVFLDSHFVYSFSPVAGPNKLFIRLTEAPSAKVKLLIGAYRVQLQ
Flap endonuclease 1 (Homo sapiens), sequence (P39748 whole entry, looked up): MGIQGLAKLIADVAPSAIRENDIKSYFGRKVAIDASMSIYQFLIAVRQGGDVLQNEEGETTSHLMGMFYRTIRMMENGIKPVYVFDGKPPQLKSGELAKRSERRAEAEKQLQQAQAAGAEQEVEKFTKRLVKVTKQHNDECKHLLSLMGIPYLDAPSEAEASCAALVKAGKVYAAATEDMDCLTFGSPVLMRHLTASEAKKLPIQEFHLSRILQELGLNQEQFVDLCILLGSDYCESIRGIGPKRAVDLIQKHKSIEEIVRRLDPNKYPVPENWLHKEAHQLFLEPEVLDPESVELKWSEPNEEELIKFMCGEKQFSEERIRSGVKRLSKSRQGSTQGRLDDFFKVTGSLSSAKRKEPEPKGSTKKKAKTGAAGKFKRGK
Galactokinase (Homo sapiens), sequence (P51570 whole entry, looked up): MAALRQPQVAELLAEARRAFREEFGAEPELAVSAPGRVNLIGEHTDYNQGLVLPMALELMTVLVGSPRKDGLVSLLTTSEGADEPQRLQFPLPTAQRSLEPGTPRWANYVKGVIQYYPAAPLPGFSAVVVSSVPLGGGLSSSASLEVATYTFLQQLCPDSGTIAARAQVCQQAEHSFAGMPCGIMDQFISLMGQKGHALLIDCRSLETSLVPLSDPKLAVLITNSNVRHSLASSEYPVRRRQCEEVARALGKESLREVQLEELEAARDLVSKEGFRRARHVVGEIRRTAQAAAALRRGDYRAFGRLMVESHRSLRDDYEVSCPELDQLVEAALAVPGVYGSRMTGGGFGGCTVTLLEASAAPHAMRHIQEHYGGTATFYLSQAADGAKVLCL
Thyrotropin-releasing hormone receptor (Homo sapiens), sequence (P34981 whole entry, looked up): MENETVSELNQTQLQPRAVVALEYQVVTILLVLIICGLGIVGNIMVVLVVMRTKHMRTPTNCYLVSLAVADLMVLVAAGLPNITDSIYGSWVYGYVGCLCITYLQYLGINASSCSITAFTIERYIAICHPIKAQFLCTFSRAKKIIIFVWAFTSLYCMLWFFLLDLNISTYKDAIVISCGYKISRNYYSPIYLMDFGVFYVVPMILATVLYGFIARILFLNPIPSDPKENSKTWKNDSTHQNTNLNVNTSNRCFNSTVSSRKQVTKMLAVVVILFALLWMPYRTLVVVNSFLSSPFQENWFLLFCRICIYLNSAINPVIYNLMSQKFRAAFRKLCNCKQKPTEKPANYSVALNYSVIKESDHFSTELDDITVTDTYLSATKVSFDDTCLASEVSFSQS
Thyrotropin receptor (Homo sapiens), sequence (P16473 whole entry, looked up): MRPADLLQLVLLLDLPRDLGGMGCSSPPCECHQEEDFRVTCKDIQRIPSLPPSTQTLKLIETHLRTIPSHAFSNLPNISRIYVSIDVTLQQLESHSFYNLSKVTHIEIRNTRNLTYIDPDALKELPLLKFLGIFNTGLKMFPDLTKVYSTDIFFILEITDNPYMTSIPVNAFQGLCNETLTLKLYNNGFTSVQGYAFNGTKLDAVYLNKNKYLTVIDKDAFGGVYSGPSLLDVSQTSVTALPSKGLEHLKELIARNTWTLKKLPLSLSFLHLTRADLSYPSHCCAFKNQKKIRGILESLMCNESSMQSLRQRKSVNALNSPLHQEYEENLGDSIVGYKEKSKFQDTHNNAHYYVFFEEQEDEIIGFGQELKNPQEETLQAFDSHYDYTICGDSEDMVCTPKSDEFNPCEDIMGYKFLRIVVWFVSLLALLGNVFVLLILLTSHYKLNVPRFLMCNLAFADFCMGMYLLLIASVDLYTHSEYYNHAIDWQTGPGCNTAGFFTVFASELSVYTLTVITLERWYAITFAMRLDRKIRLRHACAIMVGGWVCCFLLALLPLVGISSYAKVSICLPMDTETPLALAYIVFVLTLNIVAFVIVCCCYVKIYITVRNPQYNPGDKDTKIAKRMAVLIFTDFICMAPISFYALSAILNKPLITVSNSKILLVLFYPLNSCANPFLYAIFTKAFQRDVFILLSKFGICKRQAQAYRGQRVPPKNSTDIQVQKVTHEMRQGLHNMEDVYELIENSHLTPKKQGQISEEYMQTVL
Voltage-gated inwardly rectifying potassium channel KCNH2 (Homo sapiens), sequence (Q12809 whole entry, looked up): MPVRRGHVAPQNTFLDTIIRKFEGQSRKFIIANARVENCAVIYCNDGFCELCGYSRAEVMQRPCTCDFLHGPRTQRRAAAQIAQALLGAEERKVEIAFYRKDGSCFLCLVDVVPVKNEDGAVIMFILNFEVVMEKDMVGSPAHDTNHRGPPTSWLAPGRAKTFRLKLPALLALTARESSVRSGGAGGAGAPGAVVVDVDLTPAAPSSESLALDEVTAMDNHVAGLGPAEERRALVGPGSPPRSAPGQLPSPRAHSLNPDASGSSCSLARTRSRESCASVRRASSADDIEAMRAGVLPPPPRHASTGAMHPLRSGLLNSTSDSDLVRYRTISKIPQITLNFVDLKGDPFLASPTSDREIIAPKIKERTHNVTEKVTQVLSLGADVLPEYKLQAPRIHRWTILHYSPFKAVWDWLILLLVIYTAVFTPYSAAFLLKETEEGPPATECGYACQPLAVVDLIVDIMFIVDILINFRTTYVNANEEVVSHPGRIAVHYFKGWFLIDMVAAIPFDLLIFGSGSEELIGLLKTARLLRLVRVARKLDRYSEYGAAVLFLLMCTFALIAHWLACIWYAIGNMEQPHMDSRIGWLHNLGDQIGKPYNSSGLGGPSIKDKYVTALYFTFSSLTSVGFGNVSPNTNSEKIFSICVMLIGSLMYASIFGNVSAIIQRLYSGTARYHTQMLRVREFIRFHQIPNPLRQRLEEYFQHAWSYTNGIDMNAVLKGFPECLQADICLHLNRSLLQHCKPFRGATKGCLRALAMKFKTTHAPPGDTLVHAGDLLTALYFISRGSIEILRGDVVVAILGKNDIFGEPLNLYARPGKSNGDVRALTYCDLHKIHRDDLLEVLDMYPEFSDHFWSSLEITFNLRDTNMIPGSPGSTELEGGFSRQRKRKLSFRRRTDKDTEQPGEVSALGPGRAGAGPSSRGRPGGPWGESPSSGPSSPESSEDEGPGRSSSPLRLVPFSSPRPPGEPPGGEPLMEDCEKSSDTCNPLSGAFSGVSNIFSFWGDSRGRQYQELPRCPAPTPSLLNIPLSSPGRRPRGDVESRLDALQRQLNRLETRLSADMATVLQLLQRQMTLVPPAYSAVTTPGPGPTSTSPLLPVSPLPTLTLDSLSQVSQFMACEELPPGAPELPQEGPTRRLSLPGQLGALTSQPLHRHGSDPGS
Rap guanine nucleotide exchange factor 3 (Homo sapiens), sequence (O95398 whole entry, looked up): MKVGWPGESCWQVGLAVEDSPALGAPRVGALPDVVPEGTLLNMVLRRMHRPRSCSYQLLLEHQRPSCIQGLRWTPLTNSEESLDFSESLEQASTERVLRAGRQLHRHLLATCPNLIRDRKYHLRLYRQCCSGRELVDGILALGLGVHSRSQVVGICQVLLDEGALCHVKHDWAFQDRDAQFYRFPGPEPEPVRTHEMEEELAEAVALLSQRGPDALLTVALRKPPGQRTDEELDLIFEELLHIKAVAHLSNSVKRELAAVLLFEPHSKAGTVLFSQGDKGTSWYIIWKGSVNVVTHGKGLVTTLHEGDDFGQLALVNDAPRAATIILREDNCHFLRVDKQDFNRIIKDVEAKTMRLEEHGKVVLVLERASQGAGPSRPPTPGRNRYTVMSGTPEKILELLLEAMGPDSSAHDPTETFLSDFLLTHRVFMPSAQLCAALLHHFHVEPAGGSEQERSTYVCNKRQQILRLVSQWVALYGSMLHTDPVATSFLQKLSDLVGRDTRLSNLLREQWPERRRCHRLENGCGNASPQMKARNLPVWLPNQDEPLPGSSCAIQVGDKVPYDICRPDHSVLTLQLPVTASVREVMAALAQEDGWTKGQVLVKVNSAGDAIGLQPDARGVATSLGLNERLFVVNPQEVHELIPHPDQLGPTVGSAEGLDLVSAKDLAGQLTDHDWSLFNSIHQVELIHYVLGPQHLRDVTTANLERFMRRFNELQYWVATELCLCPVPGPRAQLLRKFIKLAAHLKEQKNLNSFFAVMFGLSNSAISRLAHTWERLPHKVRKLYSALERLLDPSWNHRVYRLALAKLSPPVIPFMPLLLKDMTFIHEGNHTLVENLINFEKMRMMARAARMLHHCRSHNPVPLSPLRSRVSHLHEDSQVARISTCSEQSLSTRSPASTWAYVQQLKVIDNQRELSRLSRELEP

With `NC(=NCc1ccc(Cl)c(Cl)c1)NC(=O)c1nc(Cl)c(N)nc1N` the Potency [1] was 586 nM (active), the Potency [2] was 370 nM (active) and the Potency [3] was 50100 nM (active). For the same compound, the outcome [4] was “inactive”, the activation [5] was 4.94% (inactive) and the outcome [6] was “inactive”. For the same compound, the Potency [7] was 2000 nM (active).

In the case of `CCCCCc1c2c(cc(O)c1C(=O)O)OC(=O)c1cc(C(=O)CCCC)c(OC)cc1O2`, the outcome [8] is reported as “inactive” and the outcome [9] is reported as “inactive”.

With `CCOc1ccc(NC(=O)c2c(NC(=O)Cc3ccccc3)sc3c2CCC(C)C3)cc1` (configuration not stated) the Potency [10] was 3550 nM (active).

With `CCC1CCCCN1CCCNC(=O)c1cc2c(Cl)nc3ccccc3c2s1` (configuration not stated) the Potency [11] was 33800 nM (active).

In the case of `CCCCOc1ccc(CN2C(=O)C(=O)c3cc(Br)cc(C)c32)cc1OC`, the outcome [12] is reported as “inactive”.
